The list is not random: actives were taken first. Their share in the collection is about 1.6%.
KCNQ2 inh = KCNQ2 (rat) channel inhibition. B-score at 10 µM. 310,000 compounds, 1.1% hits. CHO-K1 KCNQ2, FluxOR thallium flux, 20 min; stronger effect = lower value. O88943;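 active = fluorescence ratio B-score at most minus 3 library SDs, with starting brightness B-score within 2 library SDs, cut at about -5.5 in these data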
Target sequence (O88943 whole entry, looked up): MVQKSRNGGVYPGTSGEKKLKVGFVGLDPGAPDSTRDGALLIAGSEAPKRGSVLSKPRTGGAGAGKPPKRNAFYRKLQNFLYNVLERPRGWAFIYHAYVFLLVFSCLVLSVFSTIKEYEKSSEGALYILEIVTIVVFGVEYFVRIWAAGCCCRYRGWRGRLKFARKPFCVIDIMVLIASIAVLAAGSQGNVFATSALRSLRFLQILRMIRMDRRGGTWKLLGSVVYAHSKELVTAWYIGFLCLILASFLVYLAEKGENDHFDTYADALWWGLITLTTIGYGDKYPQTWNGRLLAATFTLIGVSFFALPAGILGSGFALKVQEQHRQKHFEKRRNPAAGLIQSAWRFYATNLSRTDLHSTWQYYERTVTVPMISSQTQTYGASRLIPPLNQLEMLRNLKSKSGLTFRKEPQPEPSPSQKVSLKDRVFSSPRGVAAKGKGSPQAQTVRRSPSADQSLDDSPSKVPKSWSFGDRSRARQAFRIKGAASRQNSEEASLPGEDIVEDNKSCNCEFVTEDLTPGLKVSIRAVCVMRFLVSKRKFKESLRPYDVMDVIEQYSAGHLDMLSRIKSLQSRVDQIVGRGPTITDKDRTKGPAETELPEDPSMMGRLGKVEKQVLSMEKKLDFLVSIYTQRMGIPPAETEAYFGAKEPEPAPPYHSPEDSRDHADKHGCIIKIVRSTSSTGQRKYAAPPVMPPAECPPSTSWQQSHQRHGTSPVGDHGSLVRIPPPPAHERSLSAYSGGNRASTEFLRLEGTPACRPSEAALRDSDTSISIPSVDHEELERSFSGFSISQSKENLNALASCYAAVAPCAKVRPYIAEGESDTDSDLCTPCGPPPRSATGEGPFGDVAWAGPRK
KCNQ2 pot = enhances the rat KCNQ2 potassium channel. O88943. CHO-K1 KCNQ2, FluxOR thallium flux fluorescence; stronger effect = higher value. B-score at 10 µM. 310,000 compounds, 0.54% hits. AID 2239;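 active = fluorescence ratio B-score at least 3 SD of library B-scores, with initial fluorescence B-score within 3 of them, cut at about 5.3 in these data; same plate scores as AID 2156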;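 also: B-score of peak minus minimum over baseline fluorescence ratio after K+ and Tl+ stimulus; positive B-score means potentiation of KCNQ2 with more thallium influx and brighter signal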
KCNQ2 block conf = rat KCNQ2 channel inhibition, confirmatory screen; shares compounds with KCNQ2 inh; KCNQ2-expressing cells, thallium flux; stronger effect = lower value; activity change, negative = inhibition, % at 10 µM; 1,000 compounds, 57% hits; AID 493025;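 also: 0% = vehicle wells and values are ratio percent relative to vehicle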
KCNQ1 spec = KCNQ2 inhibitor that also affects human KCNQ1 channel. shares compounds with KCNQ2 inh. KCNQ1-expressing cells, FluxOR thallium flux fluorescence; stronger effect = lower value. activity change, negative = inhibition, % at 10 µM. 1,000 compounds, 15% hits. AID 493026;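 active = activity change at least 3 SD of negative controls below their mean in both duplicate wells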;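 also: CHO cells stably transfected with KCNQ1 and depolarized by potassium stimulus; peak minus minimum fluorescence over baseline after thallium addition; 0% = vehicle negative control and -100% = blank without thallium stimulus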
CHO Tl ctr = counter-screen for KCNQ2 inhibitors: effect in parental CHO cells; shares compounds with KCNQ2 inh; thallium flux counter-screen; stronger effect = lower value; activity change, % at 10 µM; 1,000 compounds, 14% hits; AID 493029;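 also: 0% = vehicle negative controls with stimulus buffer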
KCNQ2 patch conf = confirmation of rat KCNQ2 potassium channel inhibitors | shares compounds with KCNQ2 inh | KCNQ2-expressing cells, automated patch clamp current | calls only at 10 µM | 550 compounds, 49% hits
An asterisk follows results filed as active; i = inactive; nt = no result given; + = active, no number. Unless noted, no rule for the calls is given here.

SMILES | KCNQ2 inh | KCNQ2 pot | KCNQ2 block conf | KCNQ1 spec | CHO Tl ctr | KCNQ2 patch conf
Cc1nc2sc3c(c2c(=O)[nH]1)CCCCC3 | i | nt | nt | nt | nt | nt
COc1ccc(OC)c(/C=C/C(=O)c2ccc3c(c2)OCCO3)c1 | i | nt | nt | nt | nt | nt
CCN(CC)S(=O)(=O)c1cccc(C(=O)OCC(=O)Nc2ccccc2OC(F)F)c1 | i | 0.51 | nt | nt | nt | nt
O=c1[nH]c(C(F)(F)F)nc2ccccc12 | i | 0.68 | nt | nt | nt | nt
CCn1nc(C(=O)Nc2ccccc2N2CCCC2)c2ccccc2c1=O | -8* | -8 | -38%* | i | i | i
CCOc1cc2c3c(c1)C(C)=CC(C)(C)N3C(=O)C2=O | i | 1.9 | nt | nt | nt | nt
O=C(O)[C@H](Cc1ccccc1)N1C(=O)c2c(Cl)c(Cl)c(Cl)c(Cl)c2C1=O | i | nt | nt | nt | nt | nt
O=C(O)c1cnc(-c2ccccc2)nc1Oc1ccc(Cl)cc1 | -7.5* | -7.5 | -20%* | i | i | +
Cc1nc(N2CCN(Cc3ccccc3)CC2)nc2c1C(=O)CC(c1ccco1)C2 (stereo unspecified) | -9.6* | -9.6 | i | i | i | nt
CCOC(=O)C(C)Sc1nc(-c2ccco2)cc(C(F)(F)F)c1C#N (stereo unspecified) | -8.8* | -8.8 | -37%* | -39%* | -37%* | i
CCOC(=O)N1CCN(C(=O)c2cc(COc3cccc(C(F)(F)F)c3)on2)CC1 | i | 0.66 | nt | nt | nt | nt
CCOC(=O)CSc1nnc(CNc2ccc(Cl)cc2)n1-c1ccccc1 | -8.9* | -8.9 | i | i | i | nt
COc1cccc(/C=C2\SC(=S)N(N3CCOCC3)C2=O)c1OC | -8.6* | -8.6 | -34%* | i | i | i
CCN(CC(=O)Nc1c(F)cccc1F)C(=O)CN1C(=O)NC2(CCCC2)C1=O | i | 0.46 | nt | nt | nt | nt
O=C(OCc1ccccc1)/C(=C/c1cccc(Br)c1)NC(=O)c1ccco1 | -9.6* | -9.6 | -25%* | i | i | +
O=S(=O)(NCCOc1ccccc1Cl)c1ccc2oc3ccccc3c2c1 | -6.8* | -6.8 | i | i | i | nt
CCn1nnc2sc3c(c2c1=O)CCC(C)C3 (stereo unspecified) | i | nt | nt | nt | nt | nt
COc1cccc(Oc2ccc(C(F)(F)F)cc2NC(=O)C2=COCCO2)c1 | -7.5* | -7.5 | i | i | i | nt
C/C(=N\Nc1nc(N2CCCCCC2)nc(N2CCCCCC2)n1)c1ccccc1 | -9.2* | -9.2 | -28%* | i | i | +
O=C1C2CCCN2C(=O)N1CCCCN1CCN(c2cccc(Cl)c2)CC1 (stereo unspecified) | i | nt | nt | nt | nt | nt
Cc1ccc(S(=O)(=O)NCC(c2ccc3c(c2)OCO3)N2CCN(c3ccccc3)CC2)cc1 (stereo unspecified) | i | nt | nt | nt | nt | nt
COc1cc(C(=O)COC(=O)C2CCN(c3ccc(C(F)(F)F)cn3)CC2)ccc1OC(F)F | -9.9* | -9.9 | i | i | i | nt
CC(=O)Nc1cccc(NC(=O)CSc2nc(=O)n(CCN3CCOCC3)c3c2CCCC3)c1 | i | 0.66 | nt | nt | nt | nt
Cc1cc(Oc2cnn(C(C)(C)C)c(=O)c2Cl)cc(C(C)C)c1 | -11* | -11 | -34%* | -30%* | -32%* | i
Cc1cc(C(=O)OCC(=O)N(CC(C)C)c2c(N)n(Cc3ccccc3)c(=O)[nH]c2=O)c(C)o1 | i | nt | nt | nt | nt | nt
SMILES | KCNQ2 inh | KCNQ2 pot | KCNQ2 block conf | KCNQ1 spec | CHO Tl ctr | KCNQ2 patch conf
CC(C)CC(C)N1CCC(n2nccc2NC(=O)CCc2ccccc2)CC1 (stereo unspecified) | i | 0.01 | nt | nt | nt | nt
CC(C)n1c2ccccc2c2cc([N+](=O)[O-])ccc21 | i | 0.71 | nt | nt | nt | nt
O=C(Cc1cc(=O)oc2cc(O)ccc12)NC(Cc1ccc(Cl)cc1)C(=O)O (stereo unspecified) | i | 0.15 | nt | nt | nt | nt
CCc1cc(=O)[nH]c(SCC(=O)Nc2ccc3c(c2)OCCO3)n1 | i | 0.72 | nt | nt | nt | nt
CCOc1ccc2nc(SCC(=O)Nc3ccc(S(=O)(=O)N4CCCC4)cc3)c(C)cc2c1 | -8.5* | -8.5 | i | i | i | nt
CCN(CC)S(=O)(=O)c1ccc(C(=O)NCC(=O)NCCCc2ccccc2)cc1 | i | nt | nt | nt | nt | nt
CC1CN(C(=O)CSc2nnc(CNC(=O)c3ccc(S(=O)(=O)N(C)C)cc3)o2)CC(C)O1 (stereo unspecified) | i | 0.07 | nt | nt | nt | nt
CCOC(=O)C(NC(=O)c1ccc(Cl)cc1Cl)(Nc1ccc(C)cc1)C(F)(F)F (stereo unspecified) | -8.5* | -8.5 | i | i | i | nt
CCC1COCCS(=O)(=O)N1Cc1ccc(C)cc1 (stereo unspecified) | i | 1.2 | nt | nt | nt | nt
CSc1cccc(NC(=O)c2cc(S(=O)(=O)N3CCc4ccccc43)cn2C)c1 | i | nt | nt | nt | nt | nt

Bioassay records from PubChem.
